Test results: PubChem BioAssay AID1159580 (chemical genetic matrix, 2015)
Among all 5,500 compounds or so, about 2,000 (36%) were called active. About 18% were inconclusive and are not listed. Cut-off read from the data, not from the text of the source: active = normalized growth mostly below about 0.91 (no sharp cut-off); inconclusive = no clear call, values can overlap the other calls; inactive = mostly above about 0.92. The list shows a part of the results.

Assay: chemical genetic growth profiling, strain panel (AID 1159580);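 note: tested at 20 µM; growth read once vehicle control cultures reached saturation at 30 °C; 1 = growth at the plate median or of vehicle wells; lower values mean less growth of the strain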
Conditions: growth OD
[1] = S. cerevisiae deletion strains, locus YAR019C, strain CDC15, active compounds read low
[2] = S. cerevisiae deletion strains, locus YBL105C, strain PKC1, active compounds read low
[3] = S. cerevisiae deletion strains, locus YBR135W, strain CKS1, active compounds read low
[4] = S. cerevisiae deletion strains, locus YBR136W, strain MEC1, active compounds read low
[5] = S. cerevisiae deletion strains, locus YBR160W, strain CDC28, active compounds read low
[6] = S. cerevisiae deletion strains, locus YDL017W, strain CDC7, active compounds read low
[7] = S. cerevisiae deletion strains, locus YDL028C, strain MPS1, active compounds read low
[8] = S. cerevisiae deletion strains, locus YDL101C, strain DUN1, active compounds read low
[9] = S. cerevisiae deletion strains, locus YDL108W, strain KIN28, active compounds read low
[10] = S. cerevisiae deletion strains, locus YDL132W, strain cdc53, active compounds read low
[11] = S. cerevisiae deletion strains, locus YDL214C, strain PRR2, active compounds read low
[12] = S. cerevisiae deletion strains, locus YDR052C, strain DBF4, active compounds read low
[13] = S. cerevisiae deletion strains, locus YDR054C, strain cdc34, active compounds read low
[14] = S. cerevisiae deletion strains, locus YDR226W, strain ADK1, active compounds read low
[15] = S. cerevisiae deletion strains, locus YDR477W, strain SNF1, active compounds read low
[16] = S. cerevisiae deletion strains, locus YER123W, strain YCK3, active compounds read low
[17] = S. cerevisiae deletion strains, locus YER133W, strain GLC7, active compounds read low
[18] = S. cerevisiae deletion strains, locus YFL009W, strain cdc4, active compounds read low
[19] = S. cerevisiae deletion strains, locus YFL029C, strain CAK1, active compounds read low
[20] = S. cerevisiae deletion strains, locus YFR003C, strain YPI1, active compounds read low
[21] = S. cerevisiae deletion strains, locus YFR019W, strain FAB1, active compounds read low
[22] = S. cerevisiae deletion strains, locus YFR028C, strain CDC14, active compounds read low
[23] = S. cerevisiae deletion strains, locus YGR040W, strain KSS1, active compounds read low
[24] = S. cerevisiae deletion strains, locus YGR052W, strain FMP48, active compounds read low
[25] = S. cerevisiae deletion strains, locus YGR092W, strain DBF2, active compounds read low
[26] = S. cerevisiae deletion strains, locus YHR030C, strain SLT2, active compounds read low
[27] = S. cerevisiae deletion strains, locus YHR079C, strain IRE1, active compounds read low
[28] = S. cerevisiae deletion strains, locus YHR082C, strain KSP1, active compounds read low
[29] = S. cerevisiae deletion strains, locus YHR205W, strain SCH9, active compounds read low
[30] = S. cerevisiae deletion strains, locus YIL147C, strain SLN1, active compounds read low
[31] = S. cerevisiae deletion strains, locus YJL095W, strain BCK1, active compounds read low
[32] = S. cerevisiae deletion strains, locus YJL128C, strain PBS2, active compounds read low
[33] = S. cerevisiae deletion strains, locus YJL157C, strain FAR1, active compounds read low
[34] = S. cerevisiae deletion strains, locus YJR016C, strain ILV3, active compounds read low
[35] = S. cerevisiae deletion strains, locus YJR066W, strain TOR1 (second series), active compounds read low
[36] = S. cerevisiae deletion strains, locus YJR066W, strain TOR1, active compounds read low
[37] = S. cerevisiae deletion strains, locus YKL048C, strain ELM1, active compounds read low
[38] = S. cerevisiae deletion strains, locus YKL067W, strain YNK1, active compounds read low
[39] = S. cerevisiae deletion strains, locus YKL101W, strain HSL1, active compounds read low
[40] = S. cerevisiae deletion strains, locus YKL193C, strain SDS22, active compounds read low
[41] = S. cerevisiae deletion strains, locus YKL203C, strain TOR2, active compounds read low
[42] = S. cerevisiae deletion strains, locus YLR113W, strain HOG1, active compounds read low
[43] = S. cerevisiae deletion strains, locus YLR133W, strain CKI1, active compounds read low
[44] = S. cerevisiae deletion strains, locus YLR403W, strain SFP1, active compounds read low
[45] = S. cerevisiae deletion strains, locus YML070W, strain DAK1, active compounds read low
[46] = S. cerevisiae deletion strains, locus YMR001C, strain CDC5, active compounds read low
[47] = S. cerevisiae deletion strains, locus YMR205C, strain PFK2 (second series), active compounds read low
[48] = S. cerevisiae deletion strains, locus YMR277W, strain FCP1, active compounds read low
[49] = S. cerevisiae deletion strains, locus YNL006W, strain LST8, active compounds read low
[50] = S. cerevisiae deletion strains, locus YNL020C, strain ARK1, active compounds read low
[51] = S. cerevisiae deletion strains, locus YNL161W, strain CBK1, active compounds read low
[52] = S. cerevisiae deletion strains, locus YNL183C, strain NPR1, active compounds read low
[53] = S. cerevisiae deletion strains, locus YNL207W, strain RIO2, active compounds read low
[54] = S. cerevisiae deletion strains, locus YNL222W, strain SSU72, active compounds read low
[55] = S. cerevisiae deletion strains, locus YNL307C, strain MCK1 (second series), active compounds read low
[56] = S. cerevisiae deletion strains, locus YOL078W, strain AVO1, active compounds read low
[57] = S. cerevisiae deletion strains, locus YOL136C, strain PFK27, active compounds read low
[58] = S. cerevisiae deletion strains, locus YOR061W, strain CKA2, active compounds read low
[59] = S. cerevisiae deletion strains, locus YOR119C, strain RIO1, active compounds read low
[60] = S. cerevisiae deletion strains, locus YOR231W, strain MKK1, active compounds read low
[61] = S. cerevisiae deletion strains, locus YOR329C, strain SCD5, active compounds read low
[62] = S. cerevisiae deletion strains, locus YPL031C, strain PHO85, active compounds read low
[63] = S. cerevisiae deletion strains, locus YPL153C, strain RAD53, active compounds read low
[64] = S. cerevisiae deletion strains, locus YPL204W, strain HRR25, active compounds read low
[65] = S. cerevisiae deletion strains, locus YPL209C, strain IPL1, active compounds read low
[66] = S. cerevisiae deletion strains, locus YPL256C, strain CLN2, active compounds read low
[67] = S. cerevisiae deletion strains, locus YPR025C, strain CCL1, active compounds read low
[68] = S. cerevisiae deletion strains, locus YPR106W, strain ISR1, active compounds read low
[69] = S. cerevisiae deletion strains, locus YPR111W, strain DBF20, active compounds read low
[70] = S. cerevisiae deletion strains, strain NNK1, active compounds read low
[71] = S. cerevisiae deletion strains, strain TSCII, active compounds read low

Measured: normalized growth

COc1ccc(-c2cn3cc(C)ccc3n2)cc1
inactive: [1] 0.98 | [2] 0.975 | [3] 0.97 | [4] 0.978 | [5] 0.971 | [6] 0.987 | [7] 0.986 | [8] 0.984 | [9] 0.983 | [10] 0.977 | [11] 0.97 | [12] 0.985 | [13] 0.973 | [14] 0.982 | [15] 0.975 | [16] 0.953 | [17] 0.981 | [18] 0.98 | [19] 0.973 | [20] 0.98 | [21] 0.981 | [22] 0.975 | [23] 0.966 | [24] 1.07 | [25] 0.937 | [26] 1.01 | [27] 1.02 | [28] 1.04 | [29] 0.963 | [30] 0.983 | [31] 1.02 | [32] 0.943 | [33] 0.968 | [34] 0.979 | [35] 0.995 | [36] 1.06 | [37] 0.957 | [38] 0.976 | [39] 0.961 | [40] 0.978 | [41] 1.05 | [42] 0.923 | [43] 0.956 | [44] 0.96 | [45] 0.956 | [46] 0.977 | [47] 0.973 | [48] 0.979 | [49] 0.995 | [50] 0.963 | [51] 0.971 | [52] 1.02 | [53] 0.977 | [54] 0.975 | [55] 0.953 | [56] 0.978 | [57] 0.969 | [58] 0.973 | [59] 1.03 | [60] 0.959 | [61] 0.982 | [62] 0.979 | [63] 0.986 | [64] 0.992 | [65] 0.962 | [66] 0.96 | [67] 0.978 | [68] 0.971 | [69] 0.954 | [70] 0.978 | [71] 0.972

COc1ccc(-c2nc(-c3ccc(-c4ccccc4)cc3)cs2)cc1
inactive: S. cerevisiae deletion strains, locus YAL013W, strain DEP1, active compounds read low 1.03 | S. cerevisiae deletion strains, locus YBR229C, strain ROT2, active compounds read low 1.01 | [8] 1.03 | S. cerevisiae deletion strains, locus YDR150W, strain NUM1, active compounds read low 1 | S. cerevisiae deletion strains, locus YEL061C, strain CIN8, active compounds read low 0.979 | S. cerevisiae deletion strains, locus YGR078C, strain PAC10, active compounds read low 1.02 | [26] 1.08 | S. cerevisiae deletion strains, locus YHR087W, strain rtc3, active compounds read low 1 | S. cerevisiae deletion strains, locus YJL187C, strain SWE1, active compounds read low 0.968 | S. cerevisiae deletion strains, locus YJR043C, strain POL32, active compounds read low 1.03 | S. cerevisiae deletion strains, locus YJR075W, strain HOC1, active compounds read low 1.02 | S. cerevisiae deletion strains, locus YKL190W, strain CNB1, active compounds read low 0.995 | S. cerevisiae deletion strains, locus YLR039C, strain RIC1, active compounds read low 1.02 | S. cerevisiae deletion strains, locus YLR058C, strain SHM2 (second series), active compounds read low 1.02 | S. cerevisiae deletion strains, locus YLR085C, strain ARP6, active compounds read low 1.02 | S. cerevisiae deletion strains, locus YLR262C, strain YPT6, active compounds read low 1.09 | S. cerevisiae deletion strains, locus YML094W, strain GIM5, active compounds read low 0.999 | S. cerevisiae deletion strains, locus YMR219W, strain ESC1, active compounds read low 1.01 | S. cerevisiae deletion strains, locus YMR263W, strain SAP30, active compounds read low 1.01 | S. cerevisiae deletion strains, locus YNL153C, strain GIM3, active compounds read low 1.02 | S. cerevisiae deletion strains, locus YNL298W, strain CLA4 (second series), active compounds read low 1.09 | S. cerevisiae deletion strains, locus YNL322C, strain KRE1, active compounds read low 1.01 | S. cerevisiae deletion strains, locus YNR030W, strain Alg12, active compounds read low 1.02 | S. cerevisiae deletion strains, locus YPL055C, strain LGE1, active compounds read low 1.01 | S. cerevisiae deletion strains, locus YPL241C, strain CIN2, active compounds read low 1 | S. cerevisiae deletion strains, locus YPR135W, strain CTF4, active compounds read low 1.14 | S. cerevisiae strains, strain wild type, active compounds read low 1
active: S. cerevisiae deletion strains, locus YDL134C, strain PPH21, active compounds read low 0.87

Clc1ccccc1-c1csc(-c2ccncc2)n1
inactive: [1] 0.962 | [2] 0.966 | [3] 0.964 | [4] 0.968 | [5] 0.962 | [6] 0.964 | [7] 0.966 | [8] 0.963 | [9] 0.965 | [10] 0.966 | [11] 0.971 | [12] 0.977 | [13] 0.922 | [14] 0.966 | [15] 0.937 | [16] 0.895 | [17] 0.945 | [18] 0.942 | [19] 0.964 | [20] 0.964 | [21] 0.961 | [22] 0.96 | [23] 0.951 | [24] 1.02 | [25] 0.85 | [26] 0.946 | [27] 0.923 | [28] 1.12 | [29] 1.03 | [30] 0.962 | [31] 0.829 | [32] 0.933 | [33] 0.93 | [34] 0.964 | [35] 0.94 | [36] 1.02 | [37] 0.99 | [38] 0.974 | [39] 0.987 | [40] 0.949 | [41] 0.992 | [42] 0.969 | [43] 0.979 | [44] 0.927 | [45] 0.977 | [46] 0.963 | [47] 0.972 | [48] 0.963 | [49] 0.97 | [50] 0.965 | [51] 0.96 | [52] 1.07 | [53] 0.962 | [54] 0.965 | [55] 0.971 | [56] 0.957 | [57] 0.97 | [58] 0.99 | [59] 0.981 | [60] 0.988 | [61] 0.964 | [62] 0.918 | [63] 0.925 | [64] 0.93 | [65] 0.965 | [66] 1.03 | [67] 0.968 | [68] 0.965 | [69] 0.97 | [70] 0.97 | [71] 0.951
